Inconclusive results are not listed. Activity calls are given as the source filed them. Unless noted, calls follow the shape of the dose curve; as a rule, active = well fitted curve in the direction sought with a large enough effect in the repeat runs; inconclusive = weak or mixed curves; inactive = no such curve, though single readings can be large; an effect the other way counts as inactive or inconclusive.
Legend:
[1] = biological target: Retinoic acid receptor RXR-alpha (Homo sapiens) (UniProt P19793); test: qHTS assay to identify small molecule agonists of the RXR signaling pathway (AID 1159527; calls by dose curve; also: nearly all actives have a fitted effect of over 35% in size)
In short: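 GeneBLAzer RXR-alpha-UAS-bla HEK 293T cells in medium with 2% charcoal-stripped FBS, pre-incubated 5 hr at 37 C, then exposed to compounds 16 hr. Beta-lactamase reporter read by FRET substrate, 2 hr room temperature, 460/530 nm emission.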

[2] = qHTS assay to identify small molecule agonists of the RXR signaling pathway - cell viability counter screen (AID 1159529); also: series mostly up to about 77 µM; nearly all actives have a fitted effect of over 50% in size
In short: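 RXR-alpha-UAS-bla HEK 293T cells in medium with 2% charcoal-stripped FBS were preincubated 5 hr, then exposed to compounds for 16 hr at 37 C. Viability was read as CellTiter-Glo luminescence after 30 min at room temperature.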

[3] = qHTS assay to identify small molecule antagonists of the retinoid acid receptor (RAR) signaling pathway - cell viability counter screen (AID 1159551); also: nearly all actives have a fitted effect of over 35% in size
In short: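 C3RL4 RARE-luciferase cells, 1,000/well, incubated overnight, then dosed with compound plus 1 uM retinol (final). After 6 hr at 37 C, viability read by CellTiter-Glo ATP luminescence following 30 min at room temperature.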

[4] = qHTS assay to identify small molecule antagonists of the retinoic acid receptor (RAR) signaling pathway (AID 1159552; also: nearly all actives have a fitted effect of over 50% in size)
In short: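 RARE-luc C3RL4 cells; cpds + 1 uM (final) retinol, 6 hr, 37 C/5% CO2; luciferase reagent, 30 min RT, luminescence readout. Inhibitors of retinol-driven signal scored.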

[5] = qHTS assay to identify small molecule agonists of the retinoic acid receptor (RAR) signaling pathway (AID 1159553)
In short: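 C3RL4 RARE-luciferase cells were seeded at 1,000/well and grown overnight at 37 C, then exposed to compounds for 6 hr at 37 C, 5% CO2. Luciferase reagent was added and luminescence was read after 30 min at room temperature.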

[6] = qHTS assay to identify small molecule antagonists of the estrogen related receptor (ERR) signaling pathway from Tox21 library - cell viability counter screen (AID 1224834); also: nearly all actives have a fitted effect of over 30% in size
In short: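 ERR reporter cells, 2,000 per well, rested 6 h, then exposed to compound in DMSO for 17.5 hours at 37 C. Viability read as fluorescence after 30 min with CellTiter-Fluor.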

[7] = biological target: Luciferin 4-monooxygenase (Photinus pyralis) (UniProt P08659); test: qHTS assay to identify small molecule inhibitors of firefly luciferase (AID 1224835); also: series mostly up to about 120 µM; nearly all actives have a fitted effect of over 25% in size
In short: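 Biochemical qHTS: compounds run as interplate titrations against purified firefly enzyme, with D-luciferin and ATP each at its KM concentration. Light output recorded by CCD imaging.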

[8] = qHTS assay to identify small molecule agonists of the constitutive androstane receptor (CAR) signaling pathway - cell viability counter screen (AID 1224836); also: series mostly up to about 92 µM; nearly all actives have a fitted effect of over 45% in size
In short: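 HepG2 cells stably carrying hCAR and a CYP2B6-2.2kb reporter were plated 4 h, then given compounds at 15 concentrations plus PK11195 (final 0.75 uM). After 23 h at 37 C, viability was read by CellTiter-Fluor fluorescence.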

[9] = qHTS assay to identify small molecule antagonists of the constitutive androstane receptor (CAR) signaling pathway - cell viability counter screen (AID 1224837); also: series mostly up to about 92 µM; nearly all actives have a fitted effect of over 45% in size
In short: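 HepG2 cells stably carrying hCAR and CYP2B6-2.2kb reporter, stimulated with 50 nM CITCO and compounds at 15 concentrations for 23 h at 37 C. Viability measured by CellTiter-Fluor fluorescence.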

[10] = biological target: Nuclear receptor subfamily 1 group I member 3 (Homo sapiens) (UniProt Q14994); test: qHTS assay to identify small molecule antagonists of the constitutive androstane receptor (CAR) signaling pathway (AID 1224838); also: nearly all actives have a fitted effect of over 40% in size
In short: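 HepG2 cells stably carrying hCAR and a CYP2B6-2.2kb luciferase reporter, seeded 4 hrs before compound (15 concentrations). Stimulated with 50 nM CITCO for 24 hr at 37 C. ONE-Glo luminescence read after 30 min at room temperature.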

[11] = biological target: Nuclear receptor subfamily 1 group I member 3 (Homo sapiens) (UniProt Q14994); test: qHTS assay to identify small molecule agonists of the constitutive androstane receptor (CAR) signaling pathway (AID 1224839); also: series mostly up to about 92 µM; nearly all actives have a fitted effect of over 15% in size
In short: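 HepG2 cells stably expressing hCAR and a CYP2B6-2.2kb luciferase reporter were treated with compounds at 15 concentrations plus 0.75 uM PK11195 (final) for 24 h at 37 C; luminescence was read after ONE-Glo addition.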

[12] = qHTS assay to identify small molecule antagonists of the estrogen related receptor signaling pathway with the pleiotropic PPARgamma coactivator (PGC) from Tox21 10K library - cell viability counter screen (AID 1224840; active = well fitted cell-killing curve with a large enough effect in the repeat runs, not every such curve was filed as active; also: nearly all actives have a fitted effect of over 40% in size)
In short: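 PGC/ERR cells (2,000/well) plated 6 h, then compound-treated for 17.5 h at 37 C. Viability measured by CellTiter-Fluor fluorescence after 30 min at 37 C, multiplexed with the pathway assay.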

[13] = qHTS assay to identify small molecule antagonists of the estrogen related receptor (ERR) signaling pathway - cell viability counter screen (AID 1224818); also: series mostly up to about 46 µM
In short: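 ERR cells, 2,000 per well, compound added after 6 h and incubated 17.5 h at 37 C. Viability read by CellTiter-Fluor fluorescence after a further 30 min at 37 C.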

[14] = qHTS assay to identify small molecule antagonists of the estrogen related receptor (ERR) signaling pathway (AID 1224819;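 also: luminescence from an ERR-driven luciferase reporter measured with One-Glo reagent; series mostly up to about 46 µM; nearly all actives have a fitted effect of over 50% in size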)
In short: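 ERR reporter cell line (NTP) plated at 2,000 cells/well, settled 6 h at 37C/5% CO2, then exposed to LOPAC compounds for 18 h at 37C. One-Glo luciferase luminescence read after 30 min at room temperature.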

[15] = qHTS assay to identify small molecule agonists of the estrogen related receptor (ERR) signaling pathway (AID 1224820)
In short: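 ERR reporter cell line (from NTP), 2,000 cells/well, incubated 6 h before compound addition, then 18 h at 37 C. Luminescence measured 30 min after One-Glo reagent at room temperature.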

[16] = tested on: estrogen-related receptor alpha (ERRalpha) with PGC-1alpha coactivator, human; test: qHTS assay to identify small molecule antagonists of the estrogen related receptor signaling pathway with the pleiotropic PPARgamma coactivator (PGC) (AID 1224821; calls by dose curve;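 also: series mostly up to about 46 µM; lower luminescence signal means antagonism of PGC/ERR signalling; nearly all actives have a fitted effect of over 50% in size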)
In short: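 PGC/ERR reporter cell line, plated 6 h before compound addition, then exposed 18 h at 37 °C. Luciferase activity read by luminescence 30 min after One-Glo addition; decrease indicates antagonism.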

[17] = qHTS assay to identify small molecule antagonists of the estrogen related receptor signaling pathway with the pleiotropic PPARgamma coactivator (PGC) cell viability counter screen (AID 1224822; also: series mostly up to about 46 µM)
In short: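 PGC/ERR cells rested 6 h, then compound-treated 17.5 h at 37 C. CellTiter-Fluor added for 30 min at 37 C, viability measured by fluorescence intensity.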

[18] = qHTS assay to identify small molecule agonists of the estrogen related receptor signaling pathway with the pleiotropic PPARgamma coactivator (PGC) (AID 1224823)
In short: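 PGC/ERR reporter cells seeded 6 h, then exposed to compounds (23 nL in DMSO) for 18 h at 37 C. One-Glo luciferase luminescence read after 30 min at room temperature.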

[19] = qHTS assay to identify small molecule agonists of the estrogen related receptor signaling pathway with the pleiotropic PPARgamma coactivator (PGC) from Tox21 10K library (AID 1224842); also: nearly all actives have a fitted effect of over 15% in size
In short: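 PGC/ERR reporter cell line, 2,000 cells per well, incubated 6 h at 37 C before 23 nL compound in DMSO was added. After 18 h at 37 C, One-Glo luminescence read following 30 min at room temperature.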

Measured: Potency

Chain of Luciferin 4-monooxygenase (Photinus pyralis) (P08659 whole entry, looked up): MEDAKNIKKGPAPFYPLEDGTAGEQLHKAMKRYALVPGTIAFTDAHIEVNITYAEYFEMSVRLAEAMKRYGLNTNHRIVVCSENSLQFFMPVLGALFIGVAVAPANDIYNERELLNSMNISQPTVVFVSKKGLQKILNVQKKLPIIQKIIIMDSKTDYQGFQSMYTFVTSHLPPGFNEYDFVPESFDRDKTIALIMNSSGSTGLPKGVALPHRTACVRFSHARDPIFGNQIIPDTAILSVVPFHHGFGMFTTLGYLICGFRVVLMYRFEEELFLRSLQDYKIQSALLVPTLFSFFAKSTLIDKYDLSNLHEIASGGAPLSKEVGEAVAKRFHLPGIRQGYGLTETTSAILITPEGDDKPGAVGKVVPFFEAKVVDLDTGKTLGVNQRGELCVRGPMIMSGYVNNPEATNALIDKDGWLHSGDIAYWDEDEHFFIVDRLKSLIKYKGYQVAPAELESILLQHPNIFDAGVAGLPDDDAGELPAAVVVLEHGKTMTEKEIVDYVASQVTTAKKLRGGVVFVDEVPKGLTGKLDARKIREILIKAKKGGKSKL
Chain of Nuclear receptor subfamily 1 group I member 3 (Homo sapiens) (Q14994 whole entry, looked up): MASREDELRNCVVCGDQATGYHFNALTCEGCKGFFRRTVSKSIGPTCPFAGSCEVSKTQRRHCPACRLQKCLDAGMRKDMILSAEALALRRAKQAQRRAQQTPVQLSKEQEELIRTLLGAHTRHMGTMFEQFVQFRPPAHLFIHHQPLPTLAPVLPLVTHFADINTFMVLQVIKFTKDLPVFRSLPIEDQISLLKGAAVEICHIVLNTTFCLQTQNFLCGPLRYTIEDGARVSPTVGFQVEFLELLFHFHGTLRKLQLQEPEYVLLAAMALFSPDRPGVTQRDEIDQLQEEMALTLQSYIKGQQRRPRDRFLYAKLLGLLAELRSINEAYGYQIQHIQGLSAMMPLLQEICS
Chain of Retinoic acid receptor RXR-alpha (Homo sapiens) (P19793 whole entry, looked up): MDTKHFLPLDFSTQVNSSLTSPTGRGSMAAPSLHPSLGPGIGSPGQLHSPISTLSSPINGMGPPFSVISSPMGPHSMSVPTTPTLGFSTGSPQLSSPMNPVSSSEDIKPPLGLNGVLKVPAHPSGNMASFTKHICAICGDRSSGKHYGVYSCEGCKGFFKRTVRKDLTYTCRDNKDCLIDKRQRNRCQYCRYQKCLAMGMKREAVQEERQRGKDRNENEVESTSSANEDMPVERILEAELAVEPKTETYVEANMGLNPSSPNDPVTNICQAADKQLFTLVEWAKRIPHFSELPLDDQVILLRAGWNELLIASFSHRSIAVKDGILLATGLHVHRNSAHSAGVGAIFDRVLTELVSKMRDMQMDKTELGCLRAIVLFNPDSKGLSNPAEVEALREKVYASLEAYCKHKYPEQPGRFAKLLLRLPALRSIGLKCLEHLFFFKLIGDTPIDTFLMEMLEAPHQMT

CNC(=O)O/N=C/C(C)(C)S(C)=O (stereo not given)
not listed: [13] | [14] | [15] | [16] | [17] | [18] | [19]
inactive: all other assays above

CC(C)c1cccc(C(C)C)c1O
not listed: [11]
inactive: all other assays above

O=C(O)Cc1ccccc1
not listed: [13] | [14] | [15] | [16] | [17] | [18]
inactive: all other assays above

CNC(=O)O/N=C/C(C)(C)SC
not listed: [13] | [14] | [15] | [16] | [17] | [18]
inactive: all other assays above

OCC(O)CCl (stereo not given)
not listed: [13] | [14] | [15] | [16] | [17] | [18] | [19]
inactive: all other assays above

CC[N+](=O)[O-]
not listed: [13] | [14] | [15] | [16] | [17] | [18] | [19]
inactive: all other assays above

CNC(=O)O/N=C/C(C)(C)S(C)(=O)=O
not listed: [13] | [14] | [15] | [16] | [17] | [18] | [19]
inactive: all other assays above

C/C=C/c1ccc2c(c1)OCO2
not listed: [13] | [14] | [15] | [16] | [17] | [18] | [19]
inactive: all other assays above

Cl[C@H]1OCCO[C@@H]1Cl
not listed: [13] | [14] | [15] | [16] | [17] | [18]
inactive: all other assays above

OC[C@@H](O)[C@H]1O[C@@H]2O[C@H](C(Cl)(Cl)Cl)O[C@@H]2[C@H]1O
not listed: [13] | [14] | [15] | [16] | [17] | [18]
inactive: all other assays above

From PubChem BioAssay (Tox21)
